Experimental data: PubChem BioAssay (NCATS)
Values joined by “and” are separate entries in the source; they are usually repeats but may differ in a detail not shown here. Equal entries are not always repeated. Inconclusive results are not listed. Active and inactive are the calls of the source. Unless noted, calls come from the whole dose curve; as a rule, active = well fitted curve in the direction sought with a large enough effect; inconclusive = small, poorly fitted or top-dose-only effect, or another doubt; inactive = no such curve, though single readings can be large; an effect the other way counts as inactive or inconclusive.

Assays:
[1] = tested on: OV90; experiment: Primary qHTS to identify gynecologic anti-cancer compounds using libraries of approved drugs and bioactive compounds (AID 1345084); details: Gynecologic cancer cell panel viability, ATPlite luminescence, 48 h; series mostly up to 57.5 µM; note: nearly all actives have a fitted effect of over 55% in size; note: potency is the fitted concentration of half-maximal effect
Outline: (§1)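 48 h compound exposure at 37 C, 5% CO2; five-point qHTS. ATPlite luminescence readout of cell ATP.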

[2] = tested on: PA-1; experiment: as above; details: Gynecologic cancer cell panel viability, ATPlite luminescence, 48 h; series mostly up to 57.5 µM
Outline: as §1

[3] = tested on: SKOV3; experiment: as above; details: Gynecologic cancer cell panel viability, ATPlite luminescence, 48 h; series mostly up to 57.5 µM
Outline: as §1

[4] = tested on: Tov-21-G; experiment: as above; details: Gynecologic cancer cell panel viability, ATPlite luminescence, 48 h; series mostly up to 57.5 µM
Outline: as §1

[5] = tested on: Tov112D; experiment: as above; details: Gynecologic cancer cell panel viability, ATPlite luminescence, 48 h; series mostly up to 57.5 µM
Outline: as §1

[6] = Drug repurposing screens with cells derived from glioblastoma tumor samples (AID 1345199); details: GBM patient neurospheres viability, ATP luminescence, 48 h; note: nearly all actives have a fitted effect of over 40% in size; note: potency is the fitted concentration of half-maximal effect; for activity, negative = cell killing: % is set by controls: 0 for no effect and ±100 for the full control effect
Outline: (§2)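 Primary testing used CD133+ neurospheres from four GBM patients, seven concentrations, 48 h exposure and ATP-based viability; confirmation added three slower-growing patient lines.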

[7] = molecular target: Nuclear receptor subfamily 1 group I member 2 (Rattus norvegicus) (UniProt Q9R1A7); experiment: qHTS assay for small molecule activators of the rat pregnane X receptor (rPXR) signaling pathway (AID 651751; call rule not given here; note: 0% is about no effect); details: rPXR reporter cells, luciferase (One-Glo), 24 h
[8] = qHTS assay for small molecule activators of the human pregnane X receptor (PXR) signaling pathway (AID 720659; call rule not given here; note: 0% is about no effect)
[9] = tested on: astro; experiment: Drug repurposing screens with cells derived from glioblastoma tumor samples (AID 1345199); details: viability, ATP luminescence, 48 h; series mostly up to 45.9 µM; note: nearly all actives have a fitted effect of over 40% in size; note: potency is the fitted concentration of half-maximal effect; for activity, negative = cell killing: % is set by controls: 0 for no effect and ±100 for the full control effect
Outline: as §2

[10] = qHTS assay to identify inhibitors of the type 1 interferon - major histocompatibility complex class I in skeletal muscle: Counter screen cell viability and HiBit confirmation (AID 1347412); details: iHSKM muscle cells + IFN-b, HiBiT or CellTiter-Glo, 24 h; note: potency is the fitted concentration of half-maximal effect; nearly all actives have a fitted effect of over 60% in size
Outline: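 CRISPR HLA-B*08:01-HiBit immortalized human myoblasts (C25cl48) stimulated with 4 ng/ml IFN-beta and compounds (12-point 1:3, top 46 uM final) for 24 h at 37 C. Duplicate plates read by HiBit lytic luminescence or CellTiter Glo ATP.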

[11] = at 45.9 µM (top of the series), tumour line B
[12] = at 45.9 µM (top of the series), tumour line D
[13] = at 46 µM (top of the series), tumour line A
[14] = at 46.1 µM (top of the series), tumour line C
[15] = at 20 µM (top of the series), tumour line C
[16] = at 21.2 µM (top of the series), tumour line B
[17] = at 21.2 µM (top of the series), tumour line D
[18] = at 21.3 µM (top of the series), tumour line A

Nuclear receptor subfamily 1 group I member 2 (Rattus norvegicus), sequence (Q9R1A7 whole entry, looked up): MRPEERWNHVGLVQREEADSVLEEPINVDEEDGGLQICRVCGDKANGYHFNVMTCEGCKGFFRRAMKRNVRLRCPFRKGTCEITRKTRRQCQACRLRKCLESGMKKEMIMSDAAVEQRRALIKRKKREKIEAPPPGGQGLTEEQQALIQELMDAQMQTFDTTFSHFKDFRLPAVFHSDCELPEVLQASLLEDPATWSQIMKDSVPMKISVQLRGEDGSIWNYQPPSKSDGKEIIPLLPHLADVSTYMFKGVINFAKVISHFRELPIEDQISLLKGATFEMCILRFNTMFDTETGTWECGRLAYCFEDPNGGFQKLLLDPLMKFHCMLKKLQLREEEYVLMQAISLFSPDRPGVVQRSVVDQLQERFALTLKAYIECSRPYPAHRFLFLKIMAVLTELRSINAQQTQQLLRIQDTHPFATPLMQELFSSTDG

CCCNC(=O)NS(=O)(=O)c1ccc(Cl)cc1
inactive: Potency [1] | Potency [2] | Potency [3] | Potency [4] | Potency [5] | activity, negative = cell killing [6, 11] -7.96% | activity, negative = cell killing [6, 12] 5.01% | activity, negative = cell killing [6, 13] -11.4% | activity, negative = cell killing [6, 14] -13.2% | max response [7] -5.97% and -1.04% | outcome [8]

COc1ncc(-c2ccc3nccc(-c4ccnnc4)c3c2)cc1NS(=O)(=O)c1ccc(F)cc1F
active: Potency [1] 3.55 µM | Potency [2] 0.355 µM | Potency [4] 12.6 µM

CC(=O)c1ccc(S(=O)(=O)NC(=O)NC2CCCCC2)cc1
inactive: Potency [1] | Potency [2] | Potency [3] | Potency [4] | Potency [5] | activity, negative = cell killing [6, 11] -1.16% | activity, negative = cell killing [6, 12] 0.333% | activity, negative = cell killing [6, 13] -21.5% | activity, negative = cell killing [6, 14] -21% | Potency [9] | max response [7] -0.823% and -0.02% | outcome [8]

Cc1nc(N)sc1-c1ccnc(Nc2ccc(N3CCOCC3)cc2)n1
active: Potency [1] 15.8 µM | Potency [2] 8.91 µM | Potency [3] 8.91 µM | Potency [4] 14.1 µM | Potency [5] 12.6 µM | Potency ([10]; HiBiT) 5.57 µM

CCN(CC)C(=O)c1ccc(O)c(OC)c1
inactive: Potency [1] | Potency [2] | Potency [3] | Potency [4] | Potency [5] | activity, negative = cell killing [6, 15] -17.1% | activity, negative = cell killing [6, 16] -3.79% | activity, negative = cell killing [6, 17] 8.85% | activity, negative = cell killing [6, 18] -7.96% | activity, negative = cell killing [6, 11] -9.11% | activity, negative = cell killing [6, 12] 5.23% | activity, negative = cell killing [6, 13] -18.7% | activity, negative = cell killing [6, 14] -18.9%

COc1cc(N2CCC(N3CCN(C)CC3)CC2)ccc1Nc1ncnc(Nc2ccccc2S(=O)(=O)C(C)C)n1
active: Potency [1] 8.91 µM | Potency [2] 7.94 µM | Potency [4] 12.6 µM

CC(=O)N[C@@H](CS)C(=O)O
inactive: Potency [1] | Potency [2] | Potency [3] | Potency [4] | Potency [5] | activity, negative = cell killing [6, 11] -7.88% | activity, negative = cell killing [6, 12] -1.21% | activity, negative = cell killing [6, 13] -28.2% | activity, negative = cell killing [6, 14] -14.2% | outcome [8]

COc1ccc2c(Oc3ccc(NC(=O)c4c(C)n(CC(C)(C)O)n(-c5ccccc5)c4=O)cc3F)ccnc2c1
inactive: Potency [1] | Potency [2] | Potency [4] | Potency [5]

C[N+](C)(C)CCCCCC[N+](C)(C)C
inactive: Potency [1] | Potency [2] | Potency [3] | Potency [4] | Potency [5] | activity, negative = cell killing [6, 11] -9.48% | activity, negative = cell killing [6, 12] -17.5% | activity, negative = cell killing [6, 13] -4.52% | activity, negative = cell killing [6, 14] 8.25%

COCCOC(=O)C1=C(C)NC2=C(C(=O)CC(c3ccccc3OC)C2)C1c1cccc(O)c1 (stereo not drawn)
inactive: Potency [1] | Potency [2] | Potency [4] | Potency [5]

O=C(Nc1ccccc1-c1cn2c(CN3CCNCC3)csc2n1)c1cnc2ccccc2n1
inactive: Potency [1] | Potency [2] | Potency [3] | Potency [4] | Potency [5]
active: Potency ([10]; HiBiT) 11.1 µM | Potency ([10]; Viability) 15.7 µM

CCN1CCC[C@H]1CNC(=O)c1cc(S(N)(=O)=O)ccc1OC
inactive: Potency [1] | Potency [2] | Potency [3] | Potency [4] | Potency [5] | activity, negative = cell killing [6, 11] 0.712% | activity, negative = cell killing [6, 12] -10.3% | activity, negative = cell killing [6, 13] -29.7% | activity, negative = cell killing [6, 14] 1.29%

COC[C@@H](c1ccc(C(F)(F)F)cc1)N1CCN(C2(C)CCN(C(=O)c3c(C)ncnc3C)CC2)C[C@H]1C
inactive: Potency [1] | Potency [2] | Potency [4] | Potency [5]

COc1cc2ncnc(Nc3ccc(F)c(Cl)c3)c2cc1OCCCN1CCOCC1
inactive: Potency [1] | Potency [2] | Potency [5] | activity, negative = cell killing [6, 14] -12.4%
active: Potency [3] 10 µM | Potency ([6]; tumour line A) 5.62 µM | Potency ([6]; tumour line B) 17.8 µM | Potency ([6]; tumour line D) 8.91 µM

CC(=O)CCCCn1c(=O)c2c(ncn2C)n(C)c1=O
inactive: Potency [1] | Potency [2] | Potency [3] | Potency [4] | Potency [5] | activity, negative = cell killing [6, 15] -6.47% | activity, negative = cell killing [6, 16] 0.116% | activity, negative = cell killing [6, 17] 1.87% | activity, negative = cell killing [6, 18] -23.5%

COc1cc2ncnc(-n3nc(-c4ccccn4)nc3N)c2cc1OC
inactive: Potency [1] | Potency [2] | Potency [4] | Potency [5]

CC[C@]1(O)C[C@@H]2CN(CCc3c([nH]c4ccccc34)[C@@](C(=O)OC)(c3cc4c(cc3OC)N(C)[C@H]3[C@@](O)(C(=O)OC)[C@H](OC(C)=O)[C@]5(CC)C=CCN6CC[C@]43[C@@H]65)C2)C1
active: Potency [1] 11.2 µM and 4.47 µM and 7.94 µM | Potency [2] 316 nM and 355 nM | Potency [4] 316 nM and 447 nM and 631 nM | Potency [5] 158 nM and 316 nM

O=C(O)CCc1nc(-c2ccccc2)c(-c2ccccc2)o1
inactive: Potency [1] | Potency [2] | Potency [3] | Potency [4] | Potency [5] | activity, negative = cell killing [6, 11] -13% | activity, negative = cell killing [6, 12] 3.1% | activity, negative = cell killing [6, 14] -11.6% | Potency [9]

NC(N)=Nc1nc(CSCC/C(N)=N/S(N)(=O)=O)cs1
inactive: Potency [1] | Potency [2] | Potency [3] | Potency [4] | Potency [5] | activity, negative = cell killing [6, 11] -1.53% | activity, negative = cell killing [6, 12] -7.06% | activity, negative = cell killing [6, 13] -13.8% | activity, negative = cell killing [6, 14] -8.17%
